Source: PubChem BioAssay AID1236 (Emory University Molecular Libraries Screening Center, 2008)
Among all 220,000 compounds or so, about 800 (0.36%) were called active. The list comes from a sample in which actives are over-represented; it also holds similar structures and randomly drawn compounds. A number with no mark means an inactive call.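 Rule for the calls: active = inhibition above about 50% (limit read from the data); inactive = the rest.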

Each compound was assayed on calpain II (m-calpain), Sus scrofa (assay: m-calpain protease activity blockers – biochemical, fluorogenic peptide substrate, 1536-well, primary screen (AID 1236)). Conditions: purified calpain II, 30 min, at 16 µM, stronger effect = higher value.

First: Cc1cccc(NC(=S)N(CCN(C)C)C(C)c2ccco2)c1 (stereo not given)
Second: C/C(=N/NC(=S)Nc1ccccc1)c1ccc2c(c1)OCO2
The inhibition of the first is higher: -1.81% for the first, -6.26% for the second.

First: FC(F)(F)c1nnc2ccc(N3CCN(c4ccccc4)CC3)nn12
Second: Cc1ccc(N2CCN(/N=C/c3cccs3)CC2)cc1
The inhibition of the first is higher: 8.02% for the first, -29.6% for the second.

Compared with `Cc1ccnc(NC(=O)Cn2ccc([N+](=O)[O-])n2)c1`, `Cc1ccc2[nH]cc(CCNC(=O)c3ccc([N+](=O)[O-])cc3)c2c1` is higher in inhibition: -9.6% for the first, 9.36% for the second.

Going from `Cc1cc(C)cc(C(=O)N(CCc2ccccc2)C2=CC3CCC(C2)N3C)c1` (stereo not given) to `Cc1cccc(N(C)C(=O)c2cc3c(=O)[nH]c4ccc(C)cc4c3s2)c1`, the inhibition falls from -21.9% to -47.9%.

Going from `CCn1c(SCC(=O)N/N=C/c2ccccc2OCC(=O)O)nnc1-c1ccc(C(C)(C)C)cc1` to `COc1ccc(S(=O)(=O)N(CC(=O)N/N=C/c2ccccc2C(=O)O)c2ccccc2OC)cc1`, the inhibition rises from -10.5% to -1.16%.

Going from `CCC/C=C(\CCC)C(NC(=O)Cc1ccccc1)c1ccc(C(=O)OC)cc1` (stereo not given) to `CCC(C(=O)OCC(=O)Nc1ccc(C(=O)Nc2ccc(OC)cc2)cc1)c1ccccc1` (stereo not given), the inhibition rises from 3.04% to 38%.

Going from `CCOC(=O)CN(C)S(=O)(=O)c1ccc(-c2cc(C(=O)OC)sc2C(F)(F)F)cc1` to `COC(=O)Cc1c(O)ccn(Cc2cccc(C(F)(F)F)c2)c1=O`, the inhibition falls from 17.5% to -20.3%.

Going from `Oc1c(Br)cc(/C=N/NC(=S)NCC2CCCO2)cc1Br` (stereo not given) to `O=C(NC(=S)Nc1cccc2c(O)cccc12)c1cccc(Br)c1`, the inhibition rises from -20.7% to -4.46%.

First: CCc1ccc(OCC(=O)OCC(=O)c2c(N)n(C)c(=O)n(C)c2=O)cc1
Second: Cc1cc(C(=O)OCC(=O)c2c(N)n(C)c(=O)n(C)c2=O)c(C)o1
The inhibition of the first is lower: 4.26% for the first, 32.4% for the second.

Going from `Cc1csc(NC(=O)c2ccc(-c3ccc(Cl)cc3Cl)o2)n1` to `CNC(=O)c1csc(Cc2c(Cl)sc3ccc(Cl)cc23)n1`, the inhibition rises from -95.3% to 0.86%.

Compared with `COc1ccc(CN2CCN(Cc3cn(C)nc3-c3ccccc3)CC2CCO)c(C)c1C` (stereo not given), `CC(C)Oc1ccc(Cc2n[nH]c(=S)n2Cc2ccccc2)cc1Cl` is higher in inhibition: -24.9% for the first, 15.2% for the second.

First: O=C1CCN(C(=O)Nc2ccccc2)N1
Second: S=C(NCCc1ccccc1)Nc1ccccc1
The inhibition of the first is lower: 9.94% for the first, 16% for the second.

First: CC(C)CNC(=O)CC(c1ccccc1)c1c(O)ccc2ccccc12 (stereo not given)
Second: CCNC(=O)N1c2ccccc2Sc2ccccc21
The inhibition of the first is lower: -74.9% for the first, -4.08% for the second.

Going from `CCc1ccc(Oc2nc([N+](=O)[O-])nn2C)cc1` to `C=CCn1c(CCc2ccc(OC(C)C)cc2)n[nH]c1=S`, the inhibition falls from -6.47% to -15.1%.

Going from `C=CCn1c(SCc2cccc(F)c2)nc2cc(C(=O)N3CCC(C(N)=O)CC3)ccc2c1=O` to `O=C(c1cccc(F)c1)N1CCN(c2ccc([N+](=O)[O-])c(N3CCCCC3)c2)CC1`, the inhibition rises from -22.9% to 5.06%.

Compared with `Clc1ccc(-c2nnc(SCc3nc4ccccc4s3)o2)cc1`, `O=C(OCC#CCSc1nnc(-c2ccncc2)o1)c1sc2ccccc2c1Cl` is higher in inhibition: 8.94% for the first, 20.6% for the second.

Going from `O=C(O)CCn1cc(/C=C/C(=O)c2ccc(Cl)cc2)c(-c2cccc(Br)c2)n1` to `O=C(OCc1ccc(Br)cc1)c1cccc(-c2nnc(-c3ccccc3)o2)c1`, the inhibition falls from 31.9% to -6.16%.

First: CS(=O)(=O)c1ccc2nc(NC(=O)c3ccc(Cl)nc3)sc2c1
Second: O=C(COC(=O)c1ccc(Cl)nc1)NCc1cccs1
The inhibition of the first is lower: 8.84% for the first, 13.2% for the second.

Compared with `Nc1nc(-c2sc3nc4c(cc3c2N)CCCC4)nc(N2CCOCC2)n1`, `Cc1cccc2cc3c(N)c(C(=O)N4CCCc5ccccc54)sc3nc12` is higher in inhibition: -253% for the first, -64.7% for the second.

Going from `CCOC(=O)CN/C=C(\C#N)c1ccc(F)cc1` to `C/C(=N\OCC(=O)O)c1ccc(Cl)cc1`, the inhibition rises from -15.5% to 25.9%.

Compared with `Nc1c(Cl)cc(S(N)(=O)=O)cc1S(N)(=O)=O`, `Nc1ccc(Cl)c(S(=O)(=O)Nc2ccccc2Cl)c1` is lower in inhibition: -2.3% for the first, -15% for the second.

Going from `Cc1cc(-c2ccc(/C=N/n3cnnc3)o2)c([N+](=O)[O-])cc1C` to `Cc1ccc(Cl)cc1-c1ccc(/C=N/n2cnnc2)o1`, the inhibition falls from 34.4% to 4.96%.

First: NS(=O)(=O)c1ccc(CNC(=O)c2cnccn2)cc1
Second: O=C(Nc1ccc(S(=O)(=O)Nc2nccs2)cc1)c1cc(-c2ccncc2)nc2ccccc12
The inhibition of the first is higher: -9.46% for the first, -37.6% for the second.

First: Cc1nc(NC2=NC(C(=O)Nc3ccc(Cl)cc3)CC(=O)N2)nc2ccccc12 (stereo not given)
Second: COc1ccc(Cl)cc1C(=O)Nc1ccc(N(C)C(C)=O)cc1
The inhibition of the first is higher: 6.9% for the first, -12.6% for the second.

First: CCC(C(=O)OCC(=O)Nc1c(Cl)cc(Cl)cc1Cl)c1ccccc1 (stereo not given)
Second: CC(C)(C)c1cc(C(=O)NN)n(Cc2ccc(Cl)cc2Cl)n1
The inhibition of the first is lower: 11.9% for the first, 17.2% for the second.

Going from `CCOc1c(CNCc2ccc(C(=O)O)cc2)cccc1OC` to `COc1cc(C(=O)NCc2ccc(-n3cccc3)cc2)cc(OC)c1OC`, the inhibition rises from -12% to 8.77%.

Going from `CC(=O)N1C(C)c2ccccc2C(C)(C)CC12CCCCC2` (stereo not given) to `Cc1cc(C(=O)CCl)c(C)n1CC1COc2ccccc2O1` (stereo not given), the inhibition falls from 10.1% to -16.6%.

First: COC(=O)CCCC1=CC2=CC(=O)C(C)(OC(=O)c3cccs3)C(=O)C2=CN1c1cccc(C#N)c1 (stereo not given)
Second: COC(=O)c1ccccc1NC(=O)C1CC(=O)N(c2ccc(OC)cc2)C1 (stereo not given)
The inhibition of the first is lower: -53.3% for the first, 4.97% for the second.

Going from `CC(=NCc1ccco1)c1c(C(F)(F)F)[nH]n(-c2nc3ccccc3s2)c1=O` to `COc1cc(-n2c(C)nc3cc(C(=O)NCc4ccco4)ccc32)cc(OC)c1OC`, the inhibition rises from -91.3% to 8.54%.

First: Cc1ccsc1/C=C1\SC(N2CCOCC2)=NC1=O
Second: O=[N+]([O-])c1ccc(N2CCSCC2)cc1O
The inhibition of the first is higher: 15.5% for the first, 2.99% for the second.

First: O=C(Nc1ccccc1C(F)(F)F)N1CCCC1c1cccnc1 (stereo not given)
Second: O=C(CN1C2=NCCN2c2ccccc21)c1cccs1
The inhibition of the first is higher: 3.9% for the first, -7.58% for the second.

Compared with `O=[N+]([O-])c1ccc(N2CCN(S(=O)(=O)c3ccc4ccccc4c3)CC2)cc1NCc1ccco1`, `O=C(Nc1ccc2c(c1)CCC2)c1cccc(S(=O)(=O)N2CCN(c3ccc(F)cc3)CC2)c1` is higher in inhibition: -59% for the first, -32.9% for the second.

Going from `Cn1c(=O)cc(OCC(=O)N2CCN(c3ccccc3F)CC2)c2ccccc21` to `O=C(c1cccc(S(=O)(=O)Nc2ccccc2Cl)c1)N1CCN(C(=O)c2ccco2)CC1`, the inhibition rises from -13.2% to 10.2%.

Going from `C/C(=N\NC(=S)NC(C)C)c1ccc(C(C)(C)C)cc1` to `CC(C)(C)c1ccc(CCC2OCC(CN3CCOCC3)O2)cc1` (stereo not given), the inhibition falls from 6.32% to -40.5%.

Going from `CC(C)(C)NC(=O)C(=O)NN=C1CCCCCCC1` to `O=C(Nc1cc2c3c(c1)C1CCCC1CN3CC1CCCC21)c1ccc([N+](=O)[O-])cc1` (stereo not given), the inhibition falls from -5.09% to -34.8%.

Compared with `Cn1nc(C(C)(C)C)c(NC(=O)c2sccc2Cl)c1C(C)(C)C`, `Cc1sc2nc(COC(=O)C(NC(=O)c3ccc(Cl)cc3Cl)C(C)C)[nH]c(=O)c2c1C` (stereo not given) is higher in inhibition: -8.61% for the first, -7.99% for the second.

Going from `CC(=O)c1c(N)n(C)c(=O)n(C)c1=O` to `CC1CC1C(=O)OCC(=O)c1c(N)n(C)c(=O)n(C)c1=O` (stereo not given), the inhibition rises from -24.4% to 3.06%.

Going from `CC(C)c1nccn1S(=O)(=O)c1cc([N+](=O)[O-])ccc1Cl` to `COc1ccc(-c2cc(C3CCN(c4ncccc4[N+](=O)[O-])CC3)[nH]n2)cc1`, the inhibition falls from 12% to 10.5%.

Going from `COc1ccc(O[C@H]2C=C[C@@H](c3ccccc3)O[C@@H]2CO/N=C/C[C@@H]2C=C[C@H](OC(C)=O)[C@@H](COC(C)=O)O2)cc1` to `COc1ccc(-c2nnc3ccc(SCc4ccccc4)nn23)cc1`, the inhibition falls from 27% to -6.26%.

Going from `COc1cc(N/C=C2\CC(=O)NC(C)=C2C#N)cc(OC)c1OC` to `COc1ccc(C)cc1NC(=O)c1ccc(-c2ccc(C(C)=O)cc2)o1`, the inhibition rises from -145% to -135%.

Going from `CCOC(=O)c1cc2c(=O)n3ccccc3nc2n(CC(C)C)c1=NC(=O)c1c(-c2c(F)cccc2Cl)noc1C` to `CCCCCn1c(=O)c(C(=O)OCC)c(Cl)c2ccccc21`, the inhibition rises from -60.6% to -1.97%.

First: CCOC(=O)c1c(C)nn(-c2ncccc2NC(=O)CCC(=O)O)c1C
Second: CCN(CC)CCNC(=O)CCCCCn1c(=O)[nH]c2cc(C(=O)OC)ccc2c1=O
The inhibition of the first is higher: 10.4% for the first, -103% for the second.

First: CCCCSc1nc2ccccc2[nH]1
Second: CCc1nnc(NC(=O)CCCSc2nc3ccccc3[nH]2)s1
The inhibition of the first is lower: -22.6% for the first, 2.67% for the second.

Going from `CCCCC(CC)CNC(=O)CCCCn1c(=O)[nH]c2ccsc2c1=O` (stereo not given) to `CC(C)Cc1nnc(NC(=O)CCC(=O)Nc2ccc3cn[nH]c3c2)s1`, the inhibition falls from 13.6% to -10.5%.

Compared with `O=c1cc(O)c(-c2cccc(C(F)(F)F)c2)c(Cl)[nH]1`, `Cc1ccc(NN=C2C(=O)OC(C)(C)OC2=O)c(C)c1` is lower in inhibition: 27.3% for the first, 6.22% for the second.

Going from `Cc1ccc(OCCCn2c(=O)oc3ccccc32)cc1` to `CSCCC(NS(=O)(=O)c1ccc2c(c1)oc(=O)n2C)C(=O)NC1CCCc2ccccc21` (stereo not given), the inhibition rises from 21.8% to 30.2%.

Compared with `O=C(Oc1cccc(NC2=NS(=O)(=O)c3ccccc32)c1)c1ccncc1`, `COc1cccc2cc(S(=O)(=O)c3ccc(C)cc3)/c(=N/NS(=O)(=O)c3ccc(C)cc3)oc12` is lower in inhibition: -20.9% for the first, -24.9% for the second.

In the case of `Fc1c(F)c(C(F)(F)F)c(F)c(F)c1N1CCN(c2ccc3nnc(C(F)(F)F)n3n2)CC1`, the inhibition is reported as 58.9% (active).
For `Cn1c(N)c(C(=O)COC(=O)c2cnc(Cl)c(Cl)c2)c(=O)n(C)c1=O`, the inhibition was 69% (active).
`C#CCSc1nnc(-c2sc3ccccc3c2Cl)o1` was tested, and the inhibition was 50.5% (active).
In the case of `CCOc1cc(/C=C(/C#N)c2ccc(Cl)cc2)cc(Cl)c1OCC(=O)O`, the inhibition is reported as 50.5% (active).
With `Cc1cc([N+](=O)[O-])c(-c2ccc(/C=N/n3cnnc3)o2)cc1Cl` the inhibition was 58.9% (active).
With `CCC(C(=O)OCC(=O)Nc1ccccc1-c1ccccc1)c1ccccc1` (stereo not given) the inhibition was 56.9% (active).
`Cc1ccc(N2CCN(C3=NC(=O)/C(=C\c4cccs4)S3)CC2)cc1` was tested, and the inhibition was 76.7% (active).
For `O=C(c1ccccc1)N1CCN(c2ccc([N+](=O)[O-])c(NCc3ccco3)c2)CC1`, the inhibition was 54.3% (active).
With `CC(C)Oc1ccc(CCc2n[nH]c(=S)n2Cc2ccccc2)cc1` the inhibition was 53.5% (active).
`CC(C)NC(=S)NN=C1CCCCCCCCCCC1` was tested, and the inhibition was 54.9% (active).
In the case of `COc1cc(C(=O)NCc2ccc3c(c2)cc(C)n3C)cc(OC)c1OC`, the inhibition is reported as 65% (active).
For `Cn1c(N)c(C(=O)COC(=O)C23CC4CC(CC(C4)C2)C3)c(=O)n(C)c1=O`, the inhibition was 79.2% (active).
For `Oc1c(Cl)cc(Cl)c(Cl)c1Cc1c(O)c(Cl)cc(Cl)c1Cl`, the inhibition was 109% (active).
In the case of `O=C(COC(=O)CCCSc1nc2ccccc2[nH]1)Nc1ccc(Oc2ccccc2)cc1`, the inhibition is reported as 51.3% (active).
`CCN(CCCNC(=O)CCn1c(=O)[nH]c2ccsc2c1=O)c1ccccc1` was tested, and the inhibition was 64.7% (active).
In the case of `O=C(Nc1ccc2c(c1)CCC2)c1cccc(S(=O)(=O)Nc2ccccc2Cl)c1`, the inhibition is reported as 55.1% (active).
